Shown is part of a subset that was picked to be rich in hits.
DUX4 inh: DUX4-mediated transcription inhibition. 293T-iDUX4 ZSCAN4-Gaussia luciferase reporter, 24 h; active compounds read low. activity change, negative = inhibition, % (test concentration not listed). hit rate 0.8% among 37,000. AID 1224904;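 active = mean inhibition of at least 10% in the main channel, exceeding the control channel by a set limit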;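 note: 0% = median of neutral control wells and -100% = median of positive control wells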
* = called active by the depositor; ! = a repeat was not active.

SMILES	DUX4 inh
CNC[C@@H]1OCCCC[C@H](C)Oc2ccc(NC(=O)Nc3c(C)noc3C)cc2C(=O)N([C@H](C)CO)C[C@H]1C	-1
CC(=O)NC[C@@H]1[C@@H](c2ccc(-c3cccnc3)cc2)[C@H](CO)N1C(=O)C1CC1	-4
O=C(C1CC1)N1CCCCN2[C@H](CO)[C@H](c3ccc(-c4cccc(F)c4)cc3)[C@@H]2C1	-22*
COCCNC(=O)C[C@@H]1C[C@H]2c3cc(NC(=O)Nc4ccccc4F)ccc3O[C@H]2[C@H](CO)O1	-6
O=C(c1ccccc1)N1CC2(C1)[C@H](c1ccccc1)[C@@H](CO)N2C(=O)CC1CC1	4
COc1ccc(NC(=O)N2CCCCN3[C@H](C2)[C@H](c2ccc(C#CCC(C)C)cc2)[C@@H]3CO)cc1	15
COc1ccccc1C#Cc1ccc2c(c1)[C@@H]1[C@@H](CCN1C(=O)c1ccc(F)cc1)[C@@H](CO)N2	0
CN(C)C(=O)C[C@H]1C=C[C@H](NC(=O)C2CCOCC2)[C@@H](CO)O1	4
CCC(=O)N1[C@H](CO)[C@@H](c2ccccc2-c2cccc(C)c2)[C@@H]1C#N	10
CS(=O)(=O)N1C[C@@H]2N[C@H](C1)[C@@H]2c1ccc(-c2ccccc2)cc1	-51*
CC(C)[C@H](C)NC(=O)N(C)C[C@@H]1OCc2ccccc2-c2c(n(C)c3ccccc23)C(=O)N([C@H](C)CO)C[C@H]1C	8
O=S(=O)(c1ccccc1F)N1CCCCN2[C@H](C1)[C@@H](c1ccc(-c3cncnc3)cc1)[C@@H]2CO	30
C/C=C/c1cccc(-c2nc(C(=O)NCCC)cc3c2[C@H](CCO)N([S@@](=O)C(C)(C)C)C3)c1	3
CO[C@H]1CN(C)C(=O)c2ccc(NC(=O)c3ccc(F)cc3)cc2OC[C@H](C)N(C(=O)CN(C)C)C[C@@H]1C	1
C[C@@H]1CCCCO[C@H](CN(C)C(=O)c2ccccc2)[C@H](C)CN([C@@H](C)CO)C(=O)c2cc(NS(=O)(=O)c3ccc(F)cc3)ccc2O1	8
CN1c2ccc(Br)cc2[C@H]2[C@H](CCN2C(=O)c2cccc(F)c2)[C@H]1CO	-9
CCCC#Cc1ccc([C@H]2[C@H](CO)N3CCCCN(Cc4ccncc4)C[C@@H]23)cc1	20
O=C(C[C@H]1CC[C@@H](NC(=O)C2CCOCC2)[C@H](CO)O1)Nc1nccs1	1
O=C(c1ccc(F)cc1)N1CC[C@@H]2[C@@H](CO)Nc3ccc(C#Cc4ccc(F)cc4)cc3[C@@H]21	-52*
CNC(=O)C[C@H]1CC[C@H]2[C@@H](COC[C@H](O)CN2Cc2ccc(Cl)c(Cl)c2)O1	0
O=C(C[C@H]1C[C@@H]2c3cc(NS(=O)(=O)c4ccc(F)cc4)ccc3O[C@@H]2[C@H](CO)O1)NC1CCCCC1	-1
C/C=C/c1ccc([C@H]2[C@@H](CO)N(CC3CCOCC3)C23CN(S(=O)(=O)CC)C3)cc1	-5
Cc1noc(C)c1S(=O)(=O)Nc1ccc2c(c1)C(=O)N([C@H](C)CO)C[C@H](C)[C@H](CN(C)S(=O)(=O)c1ccc(F)cc1)OCCCC[C@@H](C)O2	-2
C[C@H](CO)N1C[C@H](C)[C@@H](CN(C)Cc2ccc3c(c2)OCO3)Oc2c(NC(=O)Nc3ccc(C(F)(F)F)cc3)cccc2C1=O	1
CN1c2ccc(C#Cc3ccccc3F)cc2[C@H]2[C@H](CCN2C(=O)c2cnccn2)[C@H]1CO	-29*
SMILES	DUX4 inh
N#Cc1cccc(-c2ccc(C3[C@@H]4CN(S(=O)(=O)c5ccccc5F)C[C@H]3N4)cc2)c1 (some centres undefined)	-54*!
CN(C)C(=O)[C@@H]1[C@@H](CO)[C@@H]2Cn3c(ccc(C4=CCCCC4)c3=O)[C@@H]2N1Cc1ccc2c(c1)OCO2	-15*
Cc1ccccc1-c1ccc([C@@H]2[C@@H](CO)N3C(=O)CN(C(=O)Nc4ccccc4)C[C@H]23)cc1	-8
Cc1ccccc1S(=O)(=O)N1C[C@@H]2N[C@H](C1)C2c1ccc(-c2cccc(C#N)c2)cc1 (some centres undefined)	-71*!
Cc1cccc(-c2ccc([C@H]3[C@@H](CO)N4CCCCN(Cc5ccncc5)C[C@@H]34)cc2)c1	7
CC(C)NC(=O)N[C@H]1C=C[C@H](CC(=O)NCCCN(C)C)O[C@H]1CO	6
C[C@@H]1CCCCO[C@@H](CN(C)S(=O)(=O)c2ccccc2)[C@H](C)CN([C@@H](C)CO)C(=O)c2cc(NS(C)(=O)=O)ccc2O1	-4
CC(C)C#Cc1ccc([C@H]2[C@@H](CO)N3CCCCN(C(=O)c4ccc(F)cc4)C[C@H]23)cc1	-40*
COc1ccc(S(=O)(=O)N2CCCCN3[C@H](C2)[C@H](c2ccc(C#CC(C)C)cc2)[C@@H]3CO)cc1	8
O=C(Cc1ccccc1)N1CC[C@H]2[C@H](CO)Nc3ccc(C#Cc4cccc(F)c4)cc3[C@H]21	-4
COc1ccc(-c2ccc([C@@H]3[C@H](C#N)N(C(=O)NC4CCCCC4)[C@H]3CO)cc2)cc1	2
C/C=C/c1cnc2c(c1)C(=O)N([C@H](C)CO)C[C@H](C)[C@H](CN(C)Cc1ccncc1)O2	5
COCC(=O)Nc1ccc2c(c1)C(=O)N(C)[C@H]1CC[C@H](CC(=O)NCc3ccc(OC)cc3)O[C@H]1CO2	2
OC[C@@H]1[C@H](c2ccc(C#Cc3ccccc3F)cc2)[C@H]2CN(CC3CCOCC3)CCCCN12	-21*
O=C(c1ccncc1)N1CC2(C1)[C@@H](c1ccccc1)[C@@H](CO)N2CC1CCCC1	-28*
C[C@H]1CN([C@@H](C)CO)C(=O)c2ccccc2-c2ccccc2CO[C@H]1CN(C)Cc1ccc(O)cc1	4
CN1C(=O)c2cc(NC(=O)C3CCOCC3)ccc2OC[C@H]2O[C@H](CC(=O)NC3CCCC3)CC[C@@H]21	2
COc1ccc(NC(=O)Nc2ccc3c(c2)[C@@H]2C[C@H](CC(=O)NCc4ccccn4)O[C@@H](CO)[C@@H]2O3)cc1	2
CC(C)CC#Cc1ccc([C@H]2[C@@H](CO)N3CCCCN(S(=O)(=O)Cc4ccccc4)C[C@H]23)cc1	-14*
O=C(Cc1ccncc1)N1C[C@@H]2N[C@H](C1)C2c1ccc(-c2ccccc2)cc1 (some centres undefined)	-3
COCC(=O)N1CC2(CCN(C(=O)c3cccnc3)CC2)c2c([nH]c3cc(OC)ccc23)[C@H]1CO	18
O=C(c1cccnc1)N1C[C@@H]2N[C@H](C1)C2c1ccc(-c2ccccc2)cc1 (some centres undefined)	11
O=C(Cc1cccnc1)N[C@H]1CC[C@H](CCNS(=O)(=O)c2ccccc2Cl)O[C@H]1CO	9
Cc1ccccc1S(=O)(=O)N1CCCCN2[C@@H](CO)[C@@H](c3ccc(-c4cccnc4)cc3)[C@@H]2C1	0
CCC(=O)N1CC2(CCN(S(C)(=O)=O)CC2)c2c(n(C)c3cc(OC)ccc23)[C@@H]1CO	14
O=C(C[C@H]1CC[C@H]2[C@@H](COC[C@H](O)CN2CC2CCCCC2)O1)NCc1ccc(Cl)cc1	-4
CC(=O)N1CC2(C1)[C@H](c1ccccc1)[C@@H](CO)N2Cc1ccccc1	9
Cc1ccccc1-c1ccc([C@H]2[C@H](CO)N3CCCCN(S(C)(=O)=O)C[C@@H]23)cc1	17

Bioassay records from PubChem.
